Assay outcomes (PubChem BioAssay)
SNCA expr inh: inhibitors of alpha-synuclein (SNCA) gene expression; HEK-293 SNCA-luciferase knock-in, luminescence, 24 h; Potency, µM (doses to about 57.2 µM), without a hit: at the highest dose activity change, negative = inhibition, actives largely listed as inhibitors; hit rate 0.17% among 140,000; AID 1671194;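 further: potency means the concentration at half of the fitted maximal effect; plate controls were DMSO cells for no effect and cell-free wells for full effect; nearly all actives have a fitted effect of over 45% in size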
HEK293 viab: counter-screen for SNCA expression inhibitors: cell viability; HEK-293-SNCA-luc viability, GF-AFC fluorescence, 24 h; Potency, µM (top dose mostly 57.1 µM), without a hit: at the highest dose activity change, negative = cytotoxicity, most hits filed as cytotoxic; hit rate 0.12% among 150,000; AID 1671193;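 further: potency means the concentration at half of the fitted maximal effect; 0% = DMSO-treated cells and -100% = medium-only wells without cells; nearly all actives have a fitted effect of over 30% in size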
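Cytotoxicity counterscreen: after 24 h compound treatment of genome-edited SNCA-luciferase HEK-293 cells, live-cell protease substrate GF-AFC read by fluorescence after 30 min; activity scaled between DMSO (0%) and medium-only (-100%), curves Hill-fitted.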
IP6K1 inh: inhibitors of human IP6K1; Q92551; IP6K1 kinase, ADP-Glo luminescence, 2 h; stronger effect = lower value; activity change, % (series mostly up to about 58 µM); hit rate 0.81% among 140,000; AID 1645851; in the data active means activity change below about -25%; further: on the % scale 0 is the no-effect control and ±100 the full control effect
Target sequence (Q92551 whole entry, looked up): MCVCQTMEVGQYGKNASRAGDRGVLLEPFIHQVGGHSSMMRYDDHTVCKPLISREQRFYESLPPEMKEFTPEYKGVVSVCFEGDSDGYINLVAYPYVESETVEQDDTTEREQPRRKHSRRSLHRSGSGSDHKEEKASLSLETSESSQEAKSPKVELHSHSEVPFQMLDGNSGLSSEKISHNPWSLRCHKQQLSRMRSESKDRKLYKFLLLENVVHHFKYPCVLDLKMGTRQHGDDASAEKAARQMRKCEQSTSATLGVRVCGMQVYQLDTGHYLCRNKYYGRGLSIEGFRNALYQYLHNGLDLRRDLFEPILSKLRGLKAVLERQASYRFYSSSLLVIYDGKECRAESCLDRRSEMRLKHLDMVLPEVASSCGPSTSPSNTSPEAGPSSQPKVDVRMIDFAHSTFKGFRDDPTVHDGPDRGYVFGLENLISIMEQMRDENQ
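ADP-Glo luminescence measures ADP made by human IP6K1 during a 2 h RT reaction with ATP/IP6 (mix at 1.3 mM/130 uM); top library doses 57.5 and 19.1 uM final.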
KDM5B inhibitor: KDM5B demethylase inhibition | Q9UGL1 | KDM5B demethylase, FDH-coupled NADH fluorescence (FDH is formaldehyde dehydrogenase) | Potency, µM (titrated, usually from 57.7 µM), usual class: inhibitors | hit rate 2.6% among 220,000; further: potency means the concentration at half of the fitted maximal effect; 0% is about no effect; nearly all actives have a fitted effect of over 70% in size
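Inhibition is measured as reduced NADH fluorescence generation from FDH coupling to formaldehyde release. Truncated KDM5BΔAP at 200 nM final acts on H3K4me3 peptide (12.5 µM in substrate mix) in pH 7.5 HEPES buffer with Tween-20, 30 min, room temperature.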
Active calls of the source: *; [ ] = dose if it differs, or a comment. Only some compounds are listed: those with a hit (about 2.8% of all), similar ones and a draw of the others. Unless noted, the call rests on the fitted dose curve; in most records, active means well fitted curve in the direction sought with a large enough effect; inconclusive means small, poorly fitted or top-dose-only effect, or another doubt; inactive means no such curve, though single readings can be large; an effect the other way counts as inactive or inconclusive.

What do the screens show for `COCCNc1ncc(-c2cccc(NC(C)=O)c2)c2c1OCC2`?
SNCA expr inh: -26%[87.6 µM]; HEK293 viab: -7%[87.6 µM]; IP6K1 inh: 0; KDM5B inhibitor: 40µM*

What do the screens show for `COc1cc(OC)cc(C(=O)NC2CCN(c3cc(-c4cccs4)[nH]n3)C2)c1` (configuration not stated)?
SNCA expr inh: inconclusive; HEK293 viab: inconclusive; IP6K1 inh: -5; KDM5B inhibitor: 3.5µM*

How did Cc1cc(S(=O)(=O)c2ccc([N+](=O)[O-])cn2)ccc1Br do in these assays?
KDM5B inhibitor: inactive

What do the screens show for `CC(=O)NCC(=O)N1CCCn2cc(-c3cccc(C#N)c3)nc21`?
SNCA expr inh: -19%; HEK293 viab: -11%; IP6K1 inh: 10; KDM5B inhibitor: inactive

How did Cc1noc(C)c1-c1cc2cc(CO)oc2c(-c2ccc([S+](C)(=O)[O-])cc2)n1 do in these assays?
SNCA expr inh: 11%[87.6 µM]; HEK293 viab: -1%[87.6 µM]; IP6K1 inh: 6; KDM5B inhibitor: 35µM*

Results for O=C(c1ccc(N2CC3CC(C2)[C@H]2CCCC(=O)N2C3)nc1)N1CCN(C2CCCCC2)CC1 (some centres not stated) ?
SNCA expr inh: 7%; HEK293 viab: 11%; IP6K1 inh: -1; KDM5B inhibitor: inactive

Results for O=C(NCc1nnc2ccc(-c3ccc(Cl)cc3)nn12)c1ccc(Cl)s1 ?
SNCA expr inh: 3%; HEK293 viab: -2%; IP6K1 inh: 8; KDM5B inhibitor: 5µM*

Results for COc1cc(NS(=O)(=O)c2ccc(-c3cnc(C4CC4)o3)cc2)cc(OC)c1 ?
KDM5B inhibitor: inactive

How did COc1cc(-c2onc(C)c2C(=O)NCCCCc2ccccc2)cc(OC)c1OC do in these assays?
SNCA expr inh: -1%; HEK293 viab: -1%; IP6K1 inh: -4; KDM5B inhibitor: 25µM*

Results for COCC(=O)Nc1ccc(-c2noc([C@@H]3CCCN3Cc3ccc(OC(F)(F)F)cc3)n2)cn1 ?
SNCA expr inh: 7%; HEK293 viab: -9%; IP6K1 inh: 13; KDM5B inhibitor: inactive

How did COc1ccc(OC)c(-c2cc(C(=O)O)c3cccc(C)c3n2)c1 do in these assays?
KDM5B inhibitor: inactive

What do the screens show for `COc1ccc(OC)c(NC(=O)Cn2c(-c3ccc(Cl)cc3)nc(C)c(CCO)c2=O)c1`?
SNCA expr inh: 28%; HEK293 viab: -3%; IP6K1 inh: -4; KDM5B inhibitor: 25µM*

What do the screens show for `OC[C@@H]1CN(c2ccc(-c3nc(-c4cccc(C(F)(F)F)c4)no3)cn2)C[C@H]1CO`?
SNCA expr inh: -1%; HEK293 viab: -9%; IP6K1 inh: 0; KDM5B inhibitor: 28µM*

What do the screens show for `O=C(Nc1ccc2c(c1)CCC2)N1CCc2c(nc3cc(-c4ccccc4)[nH]n3c2=O)C1`?
SNCA expr inh: -9%; HEK293 viab: 7%; IP6K1 inh: 42; KDM5B inhibitor: 11µM*

Results for CN1Cc2cccn2CC1CNC(=O)c1ccnn1C (configuration not stated) ?
SNCA expr inh: inconclusive; HEK293 viab: 2%; IP6K1 inh: -1; KDM5B inhibitor: 22µM*

How did COCC1CN(C2CCC2)CC12CCN(C(=O)COc1ccc(F)cc1)CC2 (configuration not stated) do in these assays?
SNCA expr inh: -10%; HEK293 viab: -20%; IP6K1 inh: 5; KDM5B inhibitor: 10µM*

Results for CS(=O)(=O)Nc1ccc(C2(C(=O)N3CCN(c4ccccn4)CC3)CCCCC2)cc1 ?
SNCA expr inh: inconclusive; HEK293 viab: -10%; IP6K1 inh: 10; KDM5B inhibitor: 22µM*

How did Cc1cccc(-c2noc([C@@H]3Cc4nc[nH]c4CN3C(=O)c3ccc(F)cc3)n2)c1 do in these assays?
SNCA expr inh: inconclusive; HEK293 viab: -8%[87.6 µM]; IP6K1 inh: -14; KDM5B inhibitor: inactive

How did Cc1noc(C)c1S(=O)(=O)N(C)CC(=O)Nc1ccccc1C(C)C do in these assays?
KDM5B inhibitor: inactive

What do the screens show for `COc1ccc(-c2cc(C(=O)NCCCOC(C)C)c3cnn(C)c3n2)cc1`?
IP6K1 inh: -7

What do the screens show for `CCCCc1ccc(NC(=O)Cn2ccn3nc(-c4ccccc4)c(CO)c3c2=O)cc1`?
SNCA expr inh: -30%; HEK293 viab: 7%; IP6K1 inh: 10; KDM5B inhibitor: 25µM*

How did CS(=O)(=O)c1ccc(-c2cnc([C@@H]3COCCN3Cc3ccc(Cl)cc3)[nH]2)cc1 do in these assays?
SNCA expr inh: -20%[87.6 µM]; HEK293 viab: -17%[87.6 µM]; IP6K1 inh: 0; KDM5B inhibitor: inconclusive

Results for O=C(c1ccc(-c2ccc(N3CCSCC3)nc2)cc1)N1CCOCC1 ?
SNCA expr inh: 81%; HEK293 viab: 4%; IP6K1 inh: -1; KDM5B inhibitor: 22µM*

Results for CC(C)N1C(=O)C2(CCCCC2)C1C(=O)N1CCCCC1 (configuration not stated) ?
SNCA expr inh: -11%; HEK293 viab: -2%; IP6K1 inh: -15; KDM5B inhibitor: inactive

Results for Cc1noc(-c2ccn3c(CNC(=O)c4ccoc4)nnc3c2)n1 ?
SNCA expr inh: 3%; HEK293 viab: -7%; IP6K1 inh: 20; KDM5B inhibitor: 25µM*

What do the screens show for `Cc1ccc(C)c(S(=O)(=O)NCCO)c1`?
KDM5B inhibitor: inactive

How did Cc1ccsc1C(=O)NCc1nnc2ccc(-c3ccc(Cl)cc3)nn12 do in these assays?
SNCA expr inh: -24%; HEK293 viab: -13%; IP6K1 inh: 7; KDM5B inhibitor: 32µM*

Results for Cc1noc(C)c1-c1cc2cc(CN(C)C)oc2c(Nc2ccn(C)n2)n1 ?
SNCA expr inh: 39%[87.6 µM]; HEK293 viab: 4%[87.6 µM]; IP6K1 inh: -3; KDM5B inhibitor: inactive

What do the screens show for `O=C(NCc1ccncc1)c1ccc(-c2ccc(N3CCCCC3)nc2)cc1`?
SNCA expr inh: 24%; HEK293 viab: inconclusive; IP6K1 inh: -11; KDM5B inhibitor: inconclusive

What do the screens show for `CN1CCOc2c(C(=O)NCc3cnn(C)c3)cc(-c3ccccc3O)cc21`?
SNCA expr inh: 10%[87.6 µM]; HEK293 viab: -9%[87.6 µM]; IP6K1 inh: -15; KDM5B inhibitor: 28µM*

Results for O=C(Nc1noc2ccccc12)c1cccc(F)c1 ?
SNCA expr inh: -41%; HEK293 viab: 11%; IP6K1 inh: 1; KDM5B inhibitor: inconclusive

Results for Cc1ccc(CN2CCC3(CC2)COCCN3C(=O)OCc2ccccc2)o1 ?
SNCA expr inh: inconclusive; HEK293 viab: -18%[87.6 µM]; IP6K1 inh: -3; KDM5B inhibitor: inactive

How did COc1ccc(-c2ccc3c(c2)C(=O)N2CCN(C(=O)CC(C)(C)C)C[C@@H]2C(=O)N3)cc1 do in these assays?
SNCA expr inh: -10%[87.6 µM]; HEK293 viab: -1%[87.6 µM]; IP6K1 inh: 7; KDM5B inhibitor: 28µM*

How did CCOc1ccc(CNC(=O)C2CCCN(c3nn4cc(-c5ccc(F)cc5)nc4s3)C2)cc1 (configuration not stated) do in these assays?
SNCA expr inh: 81%; HEK293 viab: 5%; IP6K1 inh: 1; KDM5B inhibitor: inactive

What do the screens show for `CNC(=O)c1cc(-c2ccccc2O)cc2c1OCCN2Cc1cccnc1`?
SNCA expr inh: 26%[87.6 µM]; HEK293 viab: -13%[87.6 µM]; IP6K1 inh: 3; KDM5B inhibitor: 32µM*
